Results from the supplement of paper PMC10849652.
Of roughly 7,900 targets only a part is listed; those with a hit were picked by preference. About 0.6% of all pairs of compound and target were hits.

Tests used:
Assay in all cases: log2 fold change, soluble protein after heating vs DMSO (PISA); higher = thermal stabilisation; K562 cells, 10 uM, 30 min; active = over 0.2 and 3.5 SD of the protein, either way, in both replicates (recomputed)
[1] = compound: CC[C@@H]1C(=O)N(C)c2cnc(Nc3ccc(C(=O)NC4CCN(C)CC4)cc3OC)nc2N1C1CCCC1
How it was run: (§1)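 Aliquots of K562 cells (2×10^6 cells/mL) treated with 10 μM compound for 30 min were heated for 3 min over 48°C-58°C. After pooling and extraction in PBS with 0.5% NP-40 at 4°C, soluble protein from a 21,000xg, 90 min spin was quantified by TMTpro 16plex LC-MS/MS with channel sums equalised. Thermal stability is expressed against control samples, from duplicates, as a log2 fold change.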

volasertib = compound: CC[C@@H]1C(=O)N(C)c2cnc(Nc3ccc(C(=O)N[C@H]4CC[C@H](N5CCN(CC6CC6)CC5)CC4)cc3OC)nc2N1C(C)C [volasertib]
How it was run: as §1

[2] = compound: CN(C)CC(=O)Nc1ccc2[nH]c(=O)c3ccccc3c2c1
How it was run: as §1

rosiglitazone = compound: CN(CCOC1=CC=C(C=C1)C[C@H]2C(=O)NC(=O)S2)C3=CC=CC=N3 (racemic) [rosiglitazone]
How it was run: as §1

[3] = compound: CN1C2=C(C3=C1C(=O)N(N=C3)CC4=CC(=CC=C4)N)SC(=C2)S(=O)C
How it was run: as §1

saracatinib = compound: CN1CCN(CCOc2cc(OC3CCOCC3)c3c(Nc4c(Cl)ccc5c4OCO5)ncnc3c2)CC1 [saracatinib]
How it was run: as §1

sotrastaurin = compound: CN1CCN(c2nc(C3=C(c4c[nH]c5ccccc45)C(=O)NC3=O)c3ccccc3n2)CC1 [sotrastaurin]
How it was run: as §1

alvocidib = compound: CN1CC[C@H](c2c(O)cc(O)c3c(=O)cc(-c4ccccc4Cl)oc23)[C@H](O)C1 [alvocidib]
How it was run: as §1

Tubastatin A = compound: CN1CCc2c(c3ccccc3n2Cc2ccc(C(=O)NO)cc2)C1 [Tubastatin A]
How it was run: as §1

defactinib = compound: CNC(=O)c1ccc(Nc2ncc(C(F)(F)F)c(NCc3nccnc3N(C)S(C)(=O)=O)n2)cc1 [defactinib]
How it was run: as §1

rucaparib = compound: CNCc1ccc(-c2[nH]c3cc(F)cc4c3c2CCNC4=O)cc1 [rucaparib]
How it was run: as §1

[4] = compound: CNc1nc(-c2ccc3c(N)n[nH]c3c2)cc(N2C[C@@H](C(=O)NC3CCCCC3)CC[C@H]2C)n1
How it was run: as §1

encorafenib = compound: COC(=O)N[C@@H](C)CNc1nccc(-c2cn(C(C)C)nc2-c2cc(Cl)cc(NS(C)(=O)=O)c2F)n1 [encorafenib]
How it was run: as §1

[5] = compound: COC(=O)[C@H](CCSC)NC(=O)C1=C(C=C(C=C1)NC[C@H](CS)N)C2=CC=CC=C2
How it was run: as §1

[6] = compound: CC[C@H](C)N1C=C(C2=C(C=C(C=C21)C3=CN=C(C=C3)N4CCNCC4)C(=O)NCC5=C(C=C(NC5=O)C)C)C
How it was run: as §1

epoxomicin = compound: CC[C@H](C)[C@@H](C(=O)N[C@@H]([C@@H](C)O)C(=O)N[C@@H](CC(C)C)C(=O)[C@]1(CO1)C)NC(=O)[C@H]([C@@H](C)CC)N(C)C(=O)C [epoxomicin]
How it was run: as §1

[7] = compound: CCn1c(C(=O)N(C2CC2)C2CC2)cc2c3c(ncn3C)c(Nc3cc(C)n(C)n3)nc21
How it was run: as §1

[8] = compound: CCn1cc(-c2ccnc3[nH]c(-c4cccc(CN(C)C)c4)cc23)c(-c2ccc(NC(=O)N(C)C)cc2)n1
How it was run: as §1

[9] = compound: CN1CCC(CNc2ccc3ncc(-c4cccc(OC(F)(F)F)c4)n3n2)CC1
How it was run: as §1

[10] = compound: CNC(=O)C1=CC=CC=C1NC2=NC(=NC=C2Cl)NC3=C(C=C(C=C3)N4CCOCC4)OC
How it was run: as §1

Measured: log2 fold change

CEP128 (UniProt Q6ZU80)
UniProt Q6ZU80, sequence (Q6ZU80 whole entry, looked up): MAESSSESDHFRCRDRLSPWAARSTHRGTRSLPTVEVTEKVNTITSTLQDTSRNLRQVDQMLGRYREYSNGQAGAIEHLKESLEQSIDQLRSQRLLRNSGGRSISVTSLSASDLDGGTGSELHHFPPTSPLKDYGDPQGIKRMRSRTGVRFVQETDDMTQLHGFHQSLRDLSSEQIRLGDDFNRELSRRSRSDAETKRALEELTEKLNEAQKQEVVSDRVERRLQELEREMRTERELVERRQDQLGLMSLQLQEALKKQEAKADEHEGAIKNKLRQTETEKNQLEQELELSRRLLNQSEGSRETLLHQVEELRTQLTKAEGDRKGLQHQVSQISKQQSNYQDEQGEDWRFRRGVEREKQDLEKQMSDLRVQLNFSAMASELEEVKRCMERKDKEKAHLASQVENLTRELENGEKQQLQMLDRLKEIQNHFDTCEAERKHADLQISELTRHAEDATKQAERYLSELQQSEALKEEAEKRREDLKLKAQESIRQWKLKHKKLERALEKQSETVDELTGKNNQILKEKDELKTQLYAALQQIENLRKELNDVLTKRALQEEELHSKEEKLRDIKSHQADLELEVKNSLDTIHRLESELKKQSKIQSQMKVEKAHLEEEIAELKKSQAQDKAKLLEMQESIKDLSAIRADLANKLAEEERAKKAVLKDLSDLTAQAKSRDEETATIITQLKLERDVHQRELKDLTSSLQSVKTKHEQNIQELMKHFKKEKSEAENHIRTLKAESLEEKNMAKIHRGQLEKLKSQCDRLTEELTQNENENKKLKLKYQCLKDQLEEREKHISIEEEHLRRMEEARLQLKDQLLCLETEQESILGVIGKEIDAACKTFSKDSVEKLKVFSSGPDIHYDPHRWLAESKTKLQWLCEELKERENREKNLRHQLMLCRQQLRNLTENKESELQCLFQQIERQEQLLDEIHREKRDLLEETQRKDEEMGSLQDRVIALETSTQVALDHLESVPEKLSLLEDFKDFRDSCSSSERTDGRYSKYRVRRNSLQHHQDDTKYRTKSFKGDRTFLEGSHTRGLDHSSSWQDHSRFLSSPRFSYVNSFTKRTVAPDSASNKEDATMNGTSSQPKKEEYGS
inactive: [1] -0.009 | volasertib -0.09 | [2] -0.11 | rosiglitazone 0.049 | [3] 0.039 | saracatinib -0.092 | sotrastaurin -0.022 | alvocidib 0.033 | Tubastatin A 0.024 | defactinib 0.027 | rucaparib -0.306 | [4] -0.22 | encorafenib 0.061 | [5] 0.044

CDKN1B (UniProt P46527)
UniProt P46527, sequence (P46527 whole entry, looked up): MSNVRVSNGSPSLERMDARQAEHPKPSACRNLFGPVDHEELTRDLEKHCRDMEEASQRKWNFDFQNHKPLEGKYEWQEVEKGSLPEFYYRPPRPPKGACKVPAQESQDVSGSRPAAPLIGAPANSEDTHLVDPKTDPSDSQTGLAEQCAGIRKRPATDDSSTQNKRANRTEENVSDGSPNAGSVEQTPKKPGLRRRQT
inactive: volasertib 0.028 | [6] -0.083 | epoxomicin 0.393 | [7] -0.034 | [8] 0.036 | [2] 0.025 | rosiglitazone 0.067 | [3] 0.06 | [9] 0.073 | saracatinib 0.29 | sotrastaurin 0.129 | alvocidib 0.256 | [10] -0.247 | defactinib 0.163 | [4] -0.298 | [5] 0.028

CAV2 (UniProt P51636)
UniProt P51636, sequence (P51636 whole entry, looked up): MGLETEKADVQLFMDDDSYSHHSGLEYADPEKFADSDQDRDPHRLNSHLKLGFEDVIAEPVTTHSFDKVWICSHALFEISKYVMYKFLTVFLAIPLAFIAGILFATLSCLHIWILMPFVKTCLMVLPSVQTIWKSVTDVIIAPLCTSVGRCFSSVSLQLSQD
inactive: volasertib -0.098 | [6] -0.032 | [7] -0.059 | [8] -0.036 | rosiglitazone -0.076 | [3] 0.01 | [9] 0.074 | saracatinib -0.006 | sotrastaurin 0.045 | Tubastatin A 0.159 | [10] -0.019 | [4] 0.013

CS (UniProt F8VU34)
inactive: [1] -0.093 | rosiglitazone 0.221 | rucaparib 0.268 | encorafenib 0.158

CLN5 (UniProt O75503)
UniProt O75503, sequence (O75503 whole entry, looked up): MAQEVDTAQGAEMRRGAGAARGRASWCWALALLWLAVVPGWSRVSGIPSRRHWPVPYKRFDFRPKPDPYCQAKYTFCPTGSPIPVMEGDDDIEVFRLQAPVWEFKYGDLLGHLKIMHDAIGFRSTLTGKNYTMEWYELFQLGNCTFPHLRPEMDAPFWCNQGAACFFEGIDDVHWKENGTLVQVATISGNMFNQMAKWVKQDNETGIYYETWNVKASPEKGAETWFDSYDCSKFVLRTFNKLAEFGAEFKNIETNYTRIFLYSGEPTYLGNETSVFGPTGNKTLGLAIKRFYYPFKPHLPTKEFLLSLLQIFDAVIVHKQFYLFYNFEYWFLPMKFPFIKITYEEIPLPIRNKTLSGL
inactive: [6] -0.001 | epoxomicin 0.014 | [7] 0.416 | [8] -0.183 | rosiglitazone -0.025 | [3] 0.139 | saracatinib -0.283 | sotrastaurin -0.008 | alvocidib 0.01 | Tubastatin A 0.079 | [10] 0.032 | [4] -0.715
active: volasertib -1.25 | [9] -0.834

CNRIP1 (UniProt Q96F85)
UniProt Q96F85, sequence (Q96F85 whole entry, looked up): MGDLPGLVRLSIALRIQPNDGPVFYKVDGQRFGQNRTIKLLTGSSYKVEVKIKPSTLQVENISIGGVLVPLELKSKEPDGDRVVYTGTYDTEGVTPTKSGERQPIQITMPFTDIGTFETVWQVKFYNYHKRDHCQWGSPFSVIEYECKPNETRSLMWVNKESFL
inactive: volasertib 0.306 | [6] -0.269 | epoxomicin -0.043 | [7] -0.136 | [10] 0.053

CASP7 isoform 3 (UniProt P55210)
UniProt P55210, sequence (P55210 whole entry, looked up): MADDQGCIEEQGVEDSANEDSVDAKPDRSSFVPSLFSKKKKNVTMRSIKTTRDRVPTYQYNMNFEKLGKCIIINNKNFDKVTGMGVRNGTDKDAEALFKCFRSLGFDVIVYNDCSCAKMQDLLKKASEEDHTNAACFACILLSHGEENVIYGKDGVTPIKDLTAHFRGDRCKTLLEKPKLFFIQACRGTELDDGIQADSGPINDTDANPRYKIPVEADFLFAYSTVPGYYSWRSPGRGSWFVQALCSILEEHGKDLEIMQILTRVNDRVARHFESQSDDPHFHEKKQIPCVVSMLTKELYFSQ
inactive: [1] 0.014 | [6] 0.017 | epoxomicin 0.222 | [7] -0.001 | [8] -0.569 | rosiglitazone 0.259 | [3] 0.032 | [9] -0.697 | saracatinib 0.185 | [10] 0.151 | rucaparib -0.013 | [4] 0.254 | encorafenib 0.014

C9orf72 (UniProt Q96LT7)
UniProt Q96LT7, sequence (Q96LT7 whole entry, looked up): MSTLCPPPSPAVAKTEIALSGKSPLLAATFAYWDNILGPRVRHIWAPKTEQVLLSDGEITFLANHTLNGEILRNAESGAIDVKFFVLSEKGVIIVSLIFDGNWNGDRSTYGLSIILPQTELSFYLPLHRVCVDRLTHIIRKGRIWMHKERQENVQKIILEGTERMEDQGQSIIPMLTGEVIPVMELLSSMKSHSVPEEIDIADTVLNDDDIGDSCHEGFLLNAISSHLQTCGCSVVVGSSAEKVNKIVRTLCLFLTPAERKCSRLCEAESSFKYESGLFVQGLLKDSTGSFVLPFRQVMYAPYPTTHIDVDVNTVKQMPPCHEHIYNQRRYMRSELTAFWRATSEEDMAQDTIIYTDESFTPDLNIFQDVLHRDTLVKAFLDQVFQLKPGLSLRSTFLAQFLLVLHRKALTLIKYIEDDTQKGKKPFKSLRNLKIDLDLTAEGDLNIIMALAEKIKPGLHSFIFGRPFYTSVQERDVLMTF
inactive: volasertib -0.089 | [6] 0.062 | epoxomicin -0.008 | [7] 0.003 | [8] 0.226 | [2] 0.075 | rosiglitazone -0.033 | [3] -0.094 | [9] 0.209 | saracatinib 0.071 | sotrastaurin 0.129 | alvocidib -0.04 | Tubastatin A -0.126 | [10] -0.071 | defactinib -0.056 | [4] -0.021 | [5] 0

C22orf39 (UniProt Q6P5X5)
UniProt Q6P5X5, sequence (Q6P5X5 whole entry, looked up): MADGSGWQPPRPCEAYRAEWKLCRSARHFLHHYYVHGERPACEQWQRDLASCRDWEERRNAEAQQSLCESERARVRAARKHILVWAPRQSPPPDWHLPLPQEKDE
inactive: volasertib 0.134 | [6] -0.042 | epoxomicin 0.081 | [7] -0.08 | rosiglitazone -0.119 | [3] 0.043 | saracatinib 0.076 | sotrastaurin -0.028 | alvocidib 0.013 | Tubastatin A -0.013 | [10] 0.129 | [4] 0.056

COMMD3-BMI1 (UniProt R4GMX3)
inactive: volasertib 0.038 | [6] 0.062 | epoxomicin 0.026 | [8] 0.006 | [9] -0.105 | sotrastaurin -0.024 | alvocidib 0.05 | Tubastatin A -0.074

COG2 (UniProt Q14746)
inactive: [1] -0.173 | [6] -0.357 | epoxomicin 0.008 | [7] 0.076 | [3] 0.302 | saracatinib 0.001 | sotrastaurin -0.32 | alvocidib 0.137 | Tubastatin A -0.08 | [10] -0.135 | rucaparib -0.272 | [4] -0.085 | encorafenib 0.007

CLINT1 (UniProt Q14677)
UniProt Q14677, sequence (Q14677 whole entry, looked up): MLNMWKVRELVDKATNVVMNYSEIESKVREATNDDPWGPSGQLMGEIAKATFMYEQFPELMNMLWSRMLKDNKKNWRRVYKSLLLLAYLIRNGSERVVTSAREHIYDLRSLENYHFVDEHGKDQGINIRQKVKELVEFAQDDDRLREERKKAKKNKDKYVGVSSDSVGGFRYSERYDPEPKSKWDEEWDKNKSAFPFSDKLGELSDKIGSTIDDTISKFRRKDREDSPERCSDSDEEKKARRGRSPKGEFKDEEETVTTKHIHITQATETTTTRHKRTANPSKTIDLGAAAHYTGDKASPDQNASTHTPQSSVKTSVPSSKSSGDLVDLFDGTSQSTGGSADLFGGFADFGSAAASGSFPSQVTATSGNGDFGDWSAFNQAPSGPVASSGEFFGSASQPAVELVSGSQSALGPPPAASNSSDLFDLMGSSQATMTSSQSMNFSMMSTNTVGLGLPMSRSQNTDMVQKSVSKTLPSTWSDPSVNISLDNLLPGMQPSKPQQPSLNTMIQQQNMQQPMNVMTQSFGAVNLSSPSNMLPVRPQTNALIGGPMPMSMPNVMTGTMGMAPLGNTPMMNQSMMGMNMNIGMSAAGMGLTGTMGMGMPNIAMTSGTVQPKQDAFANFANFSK
inactive: [1] -0.022 | [6] 0.021 | epoxomicin -0.035 | [2] -0.075 | rosiglitazone 0.003 | [3] -0.218 | saracatinib -0.003 | alvocidib -0.112 | Tubastatin A -0.029 | defactinib -0.002 | rucaparib 0.128 | [4] -0.062 | encorafenib -0.045 | [5] 0.036

C5orf30 (UniProt Q96GV9)
UniProt Q96GV9, sequence (Q96GV9 whole entry, looked up): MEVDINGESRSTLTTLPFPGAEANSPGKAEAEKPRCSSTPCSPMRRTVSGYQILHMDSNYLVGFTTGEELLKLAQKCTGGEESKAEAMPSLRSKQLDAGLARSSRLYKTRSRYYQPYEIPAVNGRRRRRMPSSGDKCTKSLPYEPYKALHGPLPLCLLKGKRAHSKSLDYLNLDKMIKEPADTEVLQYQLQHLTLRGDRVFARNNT
inactive: volasertib 0.001 | epoxomicin 0.165 | Tubastatin A 0.502

CREB3L2 (UniProt Q70SY1)
UniProt Q70SY1, sequence (Q70SY1 whole entry, looked up): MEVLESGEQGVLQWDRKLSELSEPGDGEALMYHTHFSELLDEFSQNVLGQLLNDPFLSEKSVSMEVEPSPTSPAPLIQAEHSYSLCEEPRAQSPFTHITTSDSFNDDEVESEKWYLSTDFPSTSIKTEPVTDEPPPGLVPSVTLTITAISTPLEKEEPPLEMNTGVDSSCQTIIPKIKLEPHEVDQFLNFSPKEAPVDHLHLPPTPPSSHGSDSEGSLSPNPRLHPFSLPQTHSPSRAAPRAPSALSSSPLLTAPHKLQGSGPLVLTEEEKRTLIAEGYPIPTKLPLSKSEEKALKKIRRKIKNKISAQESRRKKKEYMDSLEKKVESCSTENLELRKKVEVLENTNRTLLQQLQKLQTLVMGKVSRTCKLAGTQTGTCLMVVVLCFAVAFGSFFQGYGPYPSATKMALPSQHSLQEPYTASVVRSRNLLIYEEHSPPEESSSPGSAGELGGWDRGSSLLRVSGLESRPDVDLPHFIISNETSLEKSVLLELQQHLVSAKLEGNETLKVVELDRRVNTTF
inactive: [6] 0.067 | epoxomicin 0.035 | [7] -0.125 | [2] 0.069 | rosiglitazone -0.031 | alvocidib -0.242 | Tubastatin A 0.282 | [10] -0.19 | defactinib -0.039 | [5] -0.172
